FadD28 binding – inhibitors of FadD28 bisubstrate probe binding, primary screen, biochemical, fluorescence polarization, single point | 360,000 compounds, 0.22% hits | Mycobacterium tuberculosis FadD28 fatty-acid-AMP ligase | inhibition, % at 12.5 µM; in the data active means inhibition above about 8.5%, passing the limit was not always enough
PriA SSB inh – inhibitors of Klebsiella pneumoniae PriA binding to SSB C-terminal tail, primary screen, biochemical, AlphaScreen; PriA–SSB C-terminal tail interaction (Klebsiella pneumoniae); AlphaScreen SSBct-PriA binding, biotinylated peptide; inhibition, % at 33 µM; 430,000 compounds, 0.6% hits; in the data active means inhibition mostly above about 37%, no sharp cut-off; inactive means mostly below about 20%;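 further: plate controls were negative control peptide for no effect and reference peptide for full effect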
PrP 5UTR inh – inhibition of PrP 5' UTR reporter expression; inhibition, % (no concentration beside the values); cell-based PrP 5' UTR mRNA reporter, plate reader; 340,000 compounds, 0.35% hits; AID 488862, 2010; in the data active means inhibition above about 52%; further: 0 = median of the neutral control wells
Vc quorum ag – inducers of Vibrio cholerae quorum light production without autoinducers, primary screen, BH1578 luxS cqsA deficient, single point; V. cholerae BH1578 lux reporter, luminescence, 6 h; activation, % at 18.7 µM; 350,000 compounds, 0.16% hits; in the data active means activation mostly above about 9.7%, no sharp cut-off
PrPC TRFRET – inhibitors of human cell surface prion protein PrPC, primary screen, cell-based, TR-FRET; Major prion protein (Homo sapiens), P04156; TR-FRET read-out; inhibition, % at 13.8 µM; 370,000 compounds, 0.43% hits; AID 720596, 2013; in the data active means inhibition above about 24%; further: 0% = median of the test wells and 100% = reference compound wells
Active calls of the source: *; i = inactive; ? = inconclusive; · = not tested or not shown; ! = not active in a repeat. An excerpt weighted towards active compounds, which were near 1.4% of everything screened.

SMILES | FadD28 binding | PriA SSB inh | PrP 5UTR inh | Vc quorum ag | PrPC TRFRET
O=C(Cc1cccs1)Nc1nnc(-c2cc3ccccc3o2)o1 | · | 5 | · | · | ·
CCOC(=O)C(=NNc1ccc([N+](=O)[O-])cc1[N+](=O)[O-])C(=O)OCC | · | 90* | · | · | ·
CCOC(=O)N1CCN(Cc2ccc(O)c3ncccc23)CC1 | · | 88* | · | · | 0
Cc1cc(N(C)C)nc(CNC(=O)c2ccccc2C(F)(F)F)n1 | · | -7 | · | · | ·
FC(F)(F)c1cnc(C(c2ccccn2)c2ncn[nH]2)c(Cl)c1 (stereo unspecified) | ? | 77* | -34 | 0 | 2
CN1CCN(NC(=O)C2COCC(=O)N2Cc2ccccc2)CC1 (stereo unspecified) | · | -19 | · | · | ·
CCN1CCCc2cc(CCNC(=O)NC(C)(C)C)ccc21 | · | 44* | · | · | ·
CS(=O)(=O)Cc1ccc(C(=O)Nc2nc(-c3ccccn3)cs2)cc1 | · | 17 | · | · | ·
Cc1ccc(C)c(CC(=O)Nc2nnc(-c3ccno3)o2)c1 | · | 56* | · | · | ·
COc1ccc(S(=O)(=O)Nc2ccc(C(=O)Nc3nc(-c4ccccn4)cs3)cc2)cc1 | · | 95* | · | · | ·
COc1ccc(CCNC(=O)NCCc2ccc3c(c2)CCCN3C)cc1 | · | 50* | · | · | ·
COc1ccc(CC(=O)NCCc2ccc3c(c2)CCCN3C)cc1 | · | 9 | · | · | ·
Cc1ccc(OCc2nc(C#N)c(N3CCC(C)CC3)o2)cc1 | · | 96* | · | · | ·
COCC(=O)NN=Cc1c(C)[nH]n(-c2ccccc2)c1=O | · | 6 | · | · | ·
CC(C)(C)c1ccc(C(=O)Nc2sc3c(c2C(=O)O)CCC3)cc1 | 14* | 1 | 14 | 0 | -1
c1cnn(-c2ccc(N3CCNCC3)nn2)c1 | · | 3 | · | · | ·
CC(=O)C(Sc1nn(C)c(=S)s1)C(=O)Nc1ccccc1 (stereo unspecified) | -3 | -6 | -26 | 25* | -4
COc1ccc(OC)c2c1sc(=NC(=O)c1cc(-c3cccs3)nc3ccccc13)n2C | · | 3 | · | · | ·
COc1ccc(S(=O)(=O)NCC(C)(O)c2cc3ccccc3o2)cc1C(N)=O (stereo unspecified) | · | -12 | · | · | ·
Cc1c(NC(=O)c2ccccc2)cccc1[N+](=O)[O-] | -1 | -13 | -6 | -1 | -8
O=C(N1CCC(n2ccnn2)CC1)C1(c2cccs2)CCCC1 | · | 11 | · | · | ·
CSc1nc(C=C2C=Nc3ccccc32)c(O)n1C | · | 4 | · | · | ·
Cn1nccc1C(=O)Nc1nc(-c2ccccn2)cs1 | · | 97* | · | · | ·
O=C(Nc1cccc(Oc2ccc(C(=O)O)c(C(=O)O)c2)c1)c1ccc(-c2ccccc2)cc1 | 29* | -9 | 13 | i | 2
COc1ccc(C(=O)COC(=O)CN2CC(=O)Oc3ccccc32)cc1Br | -3 | 80* | -5 | 0 | -2
SMILES | FadD28 binding | PriA SSB inh | PrP 5UTR inh | Vc quorum ag | PrPC TRFRET
O=C(CSc1cccc2cccnc12)NCCc1ccc(Cl)cc1 | · | 77* | · | · | ·
CCC(C)Nc1ccc(NC(C)CC)cc1 (stereo unspecified) | 1 | 40* | -10 | 0 | ·
Cc1ccc(S(=O)(=O)Cn2cncn2)cc1 | · | -24 | · | · | ·
Cc1cc(NC(=O)CCCSc2ccc(NC(=O)c3ccc(F)cc3)nn2)on1 | · | -20 | · | · | ·
CCSc1nsc(NC(=O)Nc2cccc(F)c2)n1 | 4 | 6 | -34 | i | 40*
O=C(Nc1nc(-c2ccccn2)cs1)c1ccc(Cl)cc1 | · | 73* | · | · | ·
Cc1cc(NCCCn2ccnc2)n2ncc(-c3ccc(Cl)cc3)c2n1 | 1 | 43* | -44 | -1 | 6
CCCN1CCCc2cc(CCNC(=O)C(=O)NCCc3ccccc3)ccc21 | · | 44 | · | · | ·
COc1ccccc1N1CCN(C(=O)C2CN(C(=O)COc3ccccc3F)C2)CC1 | · | -10 | · | · | ·
COc1cccc(C(=O)Nc2ccc(Nc3ccc(-n4cccn4)nn3)cc2)c1OC | · | 70* | · | · | ·
Brc1ccc2c(c1)C(c1cccnc1)=NNC(c1cccs1)=N2 | -2 | 53* | -11 | 0 | -4
CC(C)(C)c1cc(CCC(=O)N2CCC2)cc(C(C)(C)C)c1O | 1 | -5 | -1 | i | 21
Cc1cc(N2CCC(NC(=O)c3nn(C)c4ccccc34)CC2)n[nH]1 | · | -15 | · | · | ·
O=[N+]([O-])c1nn(-c2cccc(Cl)c2)n(O)c1=NC1CCCCC1 | · | 90* | · | · | ·
CC1(C)C(c2cccs2)=[N+]([O-])C2(CCCCCC2=NO)N1O (stereo unspecified) | · | -17 | · | · | ·
CC(=O)Nc1nnc(SCc2cc(=O)c(OC(=O)c3cccc(C(F)(F)F)c3)co2)s1 | · | -4 | · | · | ·
Cc1nc2ccccn2c1C(=O)NCC1CCCN1c1nc2ccccc2o1 (stereo unspecified) | · | -6 | · | · | ·
CCCCN1C(=O)C(O)(CC(=O)c2ccccc2OC)c2ccccc21 (stereo unspecified) | 1 | -4 | 17 | 0 | -5
O=S(=O)(c1cccc2cccnc12)N1CCCC(Cc2nc(-c3ccsc3)no2)C1 (stereo unspecified) | · | 8 | · | · | ·
COc1ccccc1NC(=O)CSc1ccc(-c2ccccn2)nn1 | 0 | 89*! | -17 | 0 | 9
O=C1NC(=O)C(Nc2ccc(F)cc2)S1 (stereo unspecified) | · | -4 | · | · | ·
Cc1cccc(-c2cc3nc4c(c(N5CCOCC5)n3n2)CCCC4)c1 | -2 | -4 | -48 | i | -5
Cc1sc2ncc(C(=O)Nc3nc(-c4ccccn4)cs3)c(=O)n2c1C | · | 35 | · | · | ·
CCC(CO)Oc1cc(NCc2ccc(Cl)cc2Cl)c2ncn(C(C)C)c2c1 (stereo unspecified) | 2 | 39* | -18 | -3 | 14
Cc1cc(C(=O)NC2CC(O)C(CO)C2)no1 (stereo unspecified) | · | -4 | · | · | ·
SMILES | FadD28 binding | PriA SSB inh | PrP 5UTR inh | Vc quorum ag | PrPC TRFRET
CCCC12CN3CC(CCC)(CN(C1)C3c1ccccn1)C2=O (stereo unspecified) | -1 | 58* | -3 | 0 | 1
Cc1cccc(NC(=O)CN2C(=O)N/C(=C/c3cc(C)n(-c4cccnc4)c3C)C2=O)c1 | 28* | 11 | -20 | 0 | -9
O=C(Nc1nc(-c2ccccn2)cs1)C1CCCC1 | 2 | 14 | -31 | -1 | -4
CCS(=O)(=O)N1CCC[C@H](Cc2nc(-c3ccccc3C)no2)C1 | · | -18 | · | · | ·
CCn1nnc2c(SCC(=O)NCc3ccco3)ncnc21 | · | 0 | · | · | ·
O=C(NCCOc1ccc(F)cc1)c1ccccc1C(=O)c1ccccc1 | · | -13 | · | · | ·
CCOC(=O)c1ccc2nc(NC(=O)CN3C(=O)CCC3=O)sc2c1 | · | -5 | · | · | ·
Cn1cccc1[C@H](CNC(=O)Cc1ccc(F)cc1)N1CCc2ccccc2C1 | · | 4 | · | · | ·
Nc1ccc(-c2nc3c(Cl)c(N)ccc3[nH]2)cc1 | 11* | -2 | -4 | -5 | 9
O=C(Nc1ccc(Nc2ccc(-n3cccn3)nn2)cc1)c1cc2ccccc2oc1=O | · | 56* | · | · | ·
Cc1c[nH]c2cccc(OCC(CNC(C)(C)C)OC(=O)c3ccccc3)c12 (stereo unspecified) | 1 | 49* | -20 | i | 0

High-throughput results as filed in PubChem BioAssay.
